Compounds with a hit are over-represented: about 19% of the library has one in this group of screens.
IL-1B inflam inh: blocks inflammasome-driven IL-1 beta release; THP-1 LPS/ATP IL-1B secretion, AlphaLISA, 16 h; hits give low values; 360,000 compounds, 4.7% hits; activity change, % at 57.5 µM; in the data active = activity change below about -50%; inconclusive = mostly about -30% to -49%
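THP-1 cells pretreated 1 hr with compounds (up to 57.5 uM final), then stimulated with LPS (250 ng/mL final) plus ATP (1.25 mM final); secreted IL-1B measured by AlphaLISA after 16 hr, decreased signal indicating inhibition.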
HT1080 IDH1KD tx: kills HT-1080 cells with IDH1 knockdown | HT-1080 IDH1 knockdown viability, ATP luminescence, 48 h | Potency, µM (top dose mostly 46.1 µM), inactives show top-dose activity, negative = toxicity, most hits filed as cytotoxic | 360,000 compounds, 2% hits;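 also: potency is read from the fitted curve at half-maximal effect; 0% = DMSO wells and -100% = cell-free medium wells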
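Assay cells: HT-1080 with IDH1 knockdown, 750 per well, RPMI/5% FBS. Exposure: 48 h at 37 °C following 2 h pre-incubation. Read: CellTiter-Glo luminescence; fitted concentration-response, curve class assigned.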
HT1080-NT tox: kills 2HG-producing HT-1080-NT fibrosarcoma cells | HT-1080-NT fibrosarcoma viability, CellTiter-Glo ATP luminescence, 48 h | Potency, µM (highest dose often 46.1 µM), for the others: top-dose activity, negative = less viability, usual class: cytotoxic | 360,000 compounds, 1.6% hits | AID 686970;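 also: NT is the 2HG producing partner of a matched IDH1 knockdown line; potency is read from the fitted curve at half-maximal effect; 0% = DMSO-treated cells and -100% = media-only wells without cells; nearly all actives have a fitted effect of over 55% in size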
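750 cells/well, RPMI + 5% FBS; 2 h settle, compound pin-transfer, 48 h at 37 degrees C. CellTiter-Glo 10 min RT, luminescence. Normalized to DMSO and media-only wells.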
TDP1 cell noCPT: qHTS for Inhibitors of human tyrosyl-DNA phosphodiesterase 1 (TDP1): qHTS in cells in absence of CPT; DT40 Tdp1-/- hTDP1 cells, no CPT, ATP luminescence, 48 h; Potency, µM (doses to about 46.2 µM), for inactives: at the highest dose activity change, negative = growth inhibition, most hits filed as inhibitors; 420,000 compounds, 15% hits; AID 686978, 2013; also: potency is read from the fitted curve at half-maximal effect; nearly all actives have a fitted effect of over 55% in size
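Camptothecin absent (DMSO only). Human TDP1-complemented DT40 knockout cells, 400 cells/well, 37 °C for minimum 48 hr; ATP measured via CellTiter-Glo, 30 min dark incubation, luminescence.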
TDP1 cell CPT: growth inhibition of DT40 Tdp1-/-;hTDP1 cells with camptothecin (screen for TDP1 inhibitors); 420,000 compounds, 12% hits; Potency, µM (top dose mostly 46.2 µM), without a hit: at the highest dose activity change, negative = growth inhibition, actives largely listed as inhibitors; AID 686979; chicken DT40 Tdp1-/-;hTDP1 cells + 20 nM CPT, ATP luminescence, 48 h; also: potency is read from the fitted curve at half-maximal effect; nearly all actives have a fitted effect of over 55% in size
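Chicken DT40 Tdp1-/- cells stably complemented with human TDP1 were seeded at 400 cells/well in medium containing 20 nM camptothecin, exposed to pin-transferred compounds, and grown at 37 °C for at least 48 hr. Viability was read as ATP luminescence.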
Active calls of the source: *; ? = inconclusive; . = no result shown; ! = a repeat was not active. Unless noted, calls follow the shape of the dose curve; as a rule, active = well fitted curve in the direction sought with a large enough effect; inconclusive = small, poorly fitted or top-dose-only effect, or another doubt; inactive = no such curve, though single readings can be large; an effect the other way counts as inactive or inconclusive. Unless noted, % is scaled to controls: 0 for no effect and ±100 for the full control effect.

SMILES	IL-1B inflam inh	HT1080 IDH1KD tx	HT1080-NT tox	TDP1 cell noCPT	TDP1 cell CPT
CC1NCCC2(O)CCCCC12 (centres undefined)	0	0%	?	-18%	4%
CN(C)C1(c2nnnn2CCOC(=O)Nc2ccc(Cl)cc2)CCCCC1	-29	-24%	-11%	18µM*	?
C[C@]12CCC(=O)C=C1CC[C@@H]1[C@@H]2C(=O)C[C@]2(C)C(=O)CC[C@@H]12	5	9%	4%	0%	-7%
O=S(=O)(c1ccc(O)cc1)c1ccc(O)cc1	4	.	.	0%	7%
O=C(CSC1c2ccccc2-c2ccccc21)N/N=C/c1ccccc1O	50	?	4.5µM*	6.5µM*	7.3µM*
COc1ccc(Cl)cc1NC(=O)C1CCN(c2nnc(C)c3c(C)n(-c4ccccc4)nc23)CC1	.	.	.	15µM*	18µM*
CCc1ccc(NP(=O)(Oc2ccccc2F)Oc2ccccc2F)cc1	-102*	23µM*	18µM*	?	?
Cc1c(CCNS(=O)(=O)c2ccccc2)sc2nc(-c3ccc(Cl)cc3)nn12	.	.	.	9.2µM*	7.3µM*
O=C1CN=C(c2ccccc2)c2ccccc2N1	25	8%	13%	17%	-3%
O=C1/C(=C/c2ccccc2)C[C@@]2(O)[C@H]3Cc4ccc(O)c5c4[C@@]2(CCN3CC2CC2)C1O5 (some centres undefined)	-108*	3.7µM*	1.6µM*	2.6µM*	3.3µM*
COc1cccc(C(c2nnnn2Cc2ccccc2)N2CCC(n3c(=O)[nH]c4ccccc43)CC2)c1OC (centres undefined)	0	?	21µM*	3.3µM*	2.6µM*
Cc1cc(OCC(=O)NC(Cc2ccc(Cl)cc2)C(=O)O)c2c3c(c(=O)oc2c1)CCCC3 (centres undefined)	2	-8%	-5%	0%	1%
Oc1ccc2c3c1OC1c4oc5ccccc5c4C[C@@]4(O)[C@@H](C2)N(CC2CC2)CC[C@]314 (some centres undefined)	-50*	?	?	?	-25%
C[N+]1(C)CCCCC1COC(=O)C(O)(c1ccccc1)c1ccccc1 (centres undefined)	.	.	.	-2%	-3%
CCOC(=O)[C@]12Cc3cc(OC)c(OC)cc3[C@H]1N(Cc1ccccc1)C(=O)c1ccccc12	-5	-3%	0%	14µM*	?
CC(=O)O/C(=C1\CC2C3CC=C4CC(OC(C)=O)CCC4(C)C3CCC2(C)C1=O)C(F)(F)F (centres undefined)	33	-6%	1%	3.7µM*	4.6µM*
Cc1cccc(C)c1-n1nnnc1C(c1ccccc1OC(F)(F)F)N1CCC(n2c(=O)[nH]c3ccccc32)CC1 (centres undefined)	-81*	-1%	17%	5.8µM*	8.2µM*
CCCCn1c(=O)c(C(=O)Nc2ccccc2F)c(O)c2ccccc21	38	0%	5%	?	11%
COc1cc(OC)c(OC)cc1CNCCc1ccc(F)cc1	-12	-3%	-4%	12µM*	?
COc1ccc(N2CCN(C(=O)c3cc(=O)[nH]c4ccccc34)CC2)cc1	23	0%	3%	?	5%
CC(=O)Nc1ccccc1OC(=O)N(C)C	17	11%	11%	-2%	4%
CCN(CC)C(=O)c1ccc(NC(=O)c2ccc(N3CCCC3=O)cc2)cc1	-14	10%	2%	-4%	9%
Cc1ccc(-c2nc(CN3C(=O)CN=C(c4ccccc4)c4ccccc43)c(C)o2)cc1	.	.	.	18µM*	?

Screening data (PubChem BioAssay)
